Test results published in PubChem BioAssay AID738 (SRMLSC, 2007).
Among all 98,000 compounds or so, about 4,900 (5%) were called active. This is one part of a sample in which actives are shown more often than they occur. Values without a mark were called inactive. No stated cut-off is given here; in the data, active means inhibition above about 30%; inactive means the rest.

Assay: yeast control strain growth suppression – counter-screen for post-Golgi transport modulator project, primary screen (AID 738)
Settings: efflux-deficient yeast background strain, growth absorbance A615, 16 h; at 10 µM; hits give high values

Row | SMILES | inhibition
1 | Cn1c(O)c(C=NCCCC(=O)O)c(=O)n(C)c1=O | 2.29%
2 | CCOP(=S)(OCC)SCOC(=O)NCC(=O)OC | 4.53%
3 | CCCCCCN=C(CC)c1c(O)n(CCCC)c(=O)[nH]c1=O | 36.3% (active)
4 | Cc1nc2ccccn2c1P(=S)(N1CCCCC1)N1CCCCC1 | 49.1% (active)
5 | O=c1c2ccccc2nc(-c2ccc(Cl)cc2Cl)n1-c1ccncc1 | 9.41%
6 | CCC(=NCCCO)c1c(O)n(-c2ccc(OC)cc2)c(=O)[nH]c1=O | 3.64%
7 | CCC(=NCCc1ccccc1)c1c(O)n(C2CCCCC2)c(=O)[nH]c1=O | 70.8% (active)
8 | COc1ccc(C(=O)CC2C(=O)N(C)C(=O)N(C)C2=O)cc1 | 6.25%
9 | O=C(c1cc2nc(-c3ccccc3)cc(-c3ccccc3)n2n1)N1CCC2(CC1)OCCO2 | 29.5%
10 | CCCCn1c(O)c(C(CC)=NCc2ccco2)c(=O)[nH]c1=O | 16.6%
11 | CC(=O)c1ccc(OC(NC(=O)Cc2ccccc2)C(Cl)(Cl)Cl)cc1 (stereo not given) | 4.53%
12 | CCOC(=O)C1SC2(C(F)(F)C(F)F)CC1(O)c1c(c(OC)c3occc3c1OC)O2 (stereo not given) | 33.6% (active)
13 | COc1ccc(CCn2c(O)c(C=NCCCn3ccnc3)c(=O)[nH]c2=O)cc1OC | 2.05%
14 | O=[N+]([O-])c1ccc(C2C3C(c4ccccc4)=NC4(CCCCC4)N32)cc1 (stereo not given) | 18%
15 | CC(=O)c1c(O)n(C2CCCCCC2)c(=O)[nH]c1=O | 19.8%
16 | CN1CCC(N(C)Cc2cccnc2)CC1 | 7.07%
17 | OC(CNC1CCCCC1)c1ccccc1 (stereo not given) | 5.79%
18 | N#Cc1ccc(Cn2cc(C(=O)c3ccco3)c3ccccc32)cc1 | 38.7% (active)
19 | CC(C)(C)c1ccc(CN2C(=O)CN=C(c3ccccc3)c3ccccc32)cc1 | 33.8% (active)
20 | O=C(CN1CCCCC1)Nc1ccc(Br)cc1C(=O)c1ccccc1Cl | 29.2%
21 | CCNc1nc2[nH]c(=O)c3c(c2s1)OC(N)=C(C#N)C3c1cccs1 (stereo not given) | 5.65%
22 | COc1ccccc1-n1c(O)c(C=NC2CC2)c(=O)[nH]c1=O | 6.8%
23 | COc1cc(Cn2c(N)c(C(=O)NCc3ccco3)c3nc4ccccc4nc32)cc(OC)c1OC | 7.01%
24 | CC[N+](CC)(CC)CCCCCCCCCC[N+](CC)(CC)CC | -4.82%
25 | CCC(=NCc1ccco1)c1c(O)n(Cc2ccccc2)c(=O)[nH]c1=O | 15.9%
26 | Cc1ccc(N(C)C(=O)Oc2cccc3ccc(C)nc23)cc1 | 5.47%
27 | Cc1ccc(Cn2c(C)c3cnn(CC(=O)N4CCC5(CC4)OCCO5)c(=O)c3c2C)cc1 | -1.49%
28 | COc1ccc(C(=O)C2CN(C)CC2C(=O)c2ccc(OC)cc2)cc1 (stereo not given) | 20.5%
29 | CC(=O)Nc1ccccc1C(=O)OCC(=O)c1cccc2ccccc12 | 0.9%
30 | CCOc1ccc(CN(CCCl)CCCl)cc1C(=O)OC | 22.7%
